# GPR151 ag: activates the human receptor GPR151; Q8TDV0; PathHunter beta-arrestin GPR151 cells, luminescence; activation, % at 11.2 µM; hit rate 1% among 650,000; AID 1508602; in the data active = activation above about 4.9%
# Target sequence (Q8TDV0 whole entry, looked up): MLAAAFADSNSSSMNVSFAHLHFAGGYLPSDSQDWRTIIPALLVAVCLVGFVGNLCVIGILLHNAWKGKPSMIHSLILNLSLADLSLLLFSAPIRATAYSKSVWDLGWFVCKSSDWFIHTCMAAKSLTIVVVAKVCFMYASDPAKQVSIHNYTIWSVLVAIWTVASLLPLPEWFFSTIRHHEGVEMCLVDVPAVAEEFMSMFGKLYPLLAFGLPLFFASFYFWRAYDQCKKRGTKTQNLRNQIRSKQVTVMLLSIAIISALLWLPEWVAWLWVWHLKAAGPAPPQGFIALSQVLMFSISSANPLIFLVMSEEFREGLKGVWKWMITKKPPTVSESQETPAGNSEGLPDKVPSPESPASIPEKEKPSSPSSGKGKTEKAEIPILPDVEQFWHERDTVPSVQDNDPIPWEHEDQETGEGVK
# FBW7 act: human FBW7 E3 ligase activation, primary screen | normalized activity (activation), % at 26.1 µM | hit rate 0.13% among 650,000 | AlphaScreen FBW7–phospho-cyclin E peptide binding, activator screen | Q969H0; in the data active = normalized activity above about 1.9%;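 note: purified mutant Fbw7 with reduced substrate affinity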
# MITF inh: blocks human microphthalmia-associated transcription factor. AlphaScreen MITF homodimerization, bead proximity signal. O75030. AID 1259374. hit rate 0.91% among 650,000. inhibition, % at 2.6 µM; in the data active = inhibition above about 50%
# TEAD-YAP block: TEAD-YAP interaction inhibition. HEK-TIYL cells, TEAD-Gal4/YAP UAS-luciferase luminescence. inhibition, % at 9.12 µM. hit rate 1.4% among 640,000; in the data active = inhibition above about 32%
# Hits are given with their value; - = inactive; . = no result given. An excerpt weighted towards active compounds, which were near 3.5% of everything screened.
SMILES,GPR151 ag,FBW7 act,MITF inh,TEAD-YAP block
CCOc1cc(-c2nc3cnccn3c2NCCOC)ccc1O,-,6.3,-,-
Cc1cc(OCC(O)CN2C(=O)NC(C)(C)C2=O)ccc1C(C)C (centres undefined),-,-,-,-
CN(C)S(=O)(=O)Nc1ccc(OCc2ccccc2)cc1,-,1.9,-,-
Clc1ccccc1CSc1nn2cnnc2s1,-,-,-,55
CC1CCN(C(=O)CCl)c2ccccc2S1 (centres undefined),-,-,-,67
CNC(=O)c1ccccc1Nc1cc(Nc2ccc(F)cc2OC)ncc1C(F)(F)F,-,-,-,-
Cc1cc(C)cc(CN2CCN(c3ccc4c(c3)OCO4)C2=O)c1,-,-,-,-
COc1ccc(S(=O)(=O)Nc2cc(S(N)(=O)=O)ccc2C)cc1,-,-,-,-
CCCc1cc(=O)[nH]c(-n2nc(C)cc2NC(=O)C2CC2)n1,-,-,-,-
CCOC(=O)/C=C(\Nc1ccc(C)cc1N)c1ccccc1,-,-,-,38
CCOC(=O)c1c(N)sc(C(=O)NC2CCCCC2)c1C,-,-,-,70.1
COCC(=O)N(CC1CCCO1)c1nnc(C)s1 (centres undefined),-,-,-,34
CNC(=O)c1ccccc1Nc1cc(NC(=O)Cc2ccccc2OC)ncc1C(F)(F)F,-,-,-,82.6
Cc1ccc(-c2c3cc(O)c(=O)cc-3oc3cc(O)c(O)cc23)cc1,-,-,102,-
CC(=O)C(C(C)=O)C1=C(Cl)C(=O)C(=O)c2ccccc21,-,-,-,84
CCOc1cc(/C=C2\C(=O)ON=C2c2ccccc2)ccc1OCc1ccccc1,-,-,57.4,-
COC(=O)c1ccccc1C(=O)N1CCN(c2nc3ccc(SC)cc3s2)CC1,-,-,-,47
CC[n+]1c(/C=C2\Sc3cc(C)ccc3N2CCO)ccc2ccccc21,-,-,-,63.8
O=C(Nc1ccc(Oc2ccc([N+](=O)[O-])c3cnccc23)cc1)c1ccco1,-,-,-,39.4
CCN(CC)CCNC(=O)c1sc2ncn(CC(=O)N3CCCCC3)c(=O)c2c1C,-,-,-,-
Cc1ncn(-c2ccc(Nc3ncc4cccc(C)c4n3)cc2)n1,-,-,-,-
CC1(C)CC(=O)C2=C(C1)OC1=C(C(=O)CC(C)(C)C1)C2c1cccc(OCc2ccc(Cl)c(Cl)c2)c1,-,-,-,-
Fc1cc(-c2nc(Nc3ccc(CN4CCCCC4)cc3)ncc2F)cc(N2CCOCC2)c1,-,-,-,92
CCOc1ccc(C2C(C(=O)OC3CCCCC3)=C(C)NC3=C2C(=O)CCC3)cc1OC (centres undefined),-,-,-,-
Oc1ccc(/C=N/NC(=S)Nc2cccnc2)cc1,-,-,-,65
SMILES,GPR151 ag,FBW7 act,MITF inh,TEAD-YAP block
Cn1cc(-c2ccc3cnc(Nc4ccc(-n5cnc(N6CCOCC6)n5)cc4)nc3c2Cl)cn1,-,-,-,56
COc1ccc(/C=N/NC(=O)CNc2cccc(Cl)c2)cc1,-,-,-,-
Cc1ccc(C2=NN(C(=O)c3ccco3)C(O)(C(F)(F)F)C2)cc1 (centres undefined),-,-,-,-
COc1ccc(/C=N/NC(=O)c2cc(-c3ccc(F)cc3)n[nH]2)cc1,-,-,-,-
Cc1c(C(=O)OCCOC(C)C)[nH]c2c1C(=O)CC(c1ccco1)C2 (centres undefined),-,-,-,60.2
CC1CCN(CC(=O)Nc2ccccc2N2CCCCC2)CC1,-,-,-,-
Nc1ccc(Oc2ccc3c(c2)C(=O)N(c2cccc(N)c2)C3=O)cc1,-,3.4,-,-
O=C1N/C(=C\c2ccc(-c3ccccc3[N+](=O)[O-])o2)C(=O)N1c1ccccc1,-,-,-,-
Cc1ccc(NC(=O)c2scc3c2CCCC3)cc1,-,-,-,-
O=C(Nc1nc2ccccc2[nH]1)c1ccccc1F,-,-,-,89
COc1cccc2c(SCC(=O)Nc3ccc4c(c3)OCCO4)nccc12,-,-,-,50.9
Cc1cccc(C(=O)Nc2sc3c(c2C(=O)N(C)C)CCC3)c1,-,-,-,-
Cc1ccc(OCCOCCN2CCOCC2)c(C)c1,-,-,-,-
CN(Cc1nc(-c2cccnc2)no1)S(=O)(=O)c1ccc(Br)cc1,-,-,-,-
O=C(N/N=C/c1ccccc1)C(=O)Nc1ccccc1OC(F)(F)C(F)F,-,-,-,-
CC(C)CC(C(=O)OCC(=O)c1ccc(Cl)cc1)N1C(=O)c2ccccc2C1=O (centres undefined),-,-,-,-
COc1cc(-c2cc(C(=O)Nc3cc(C)[nH]n3)c3ccccc3n2)cc(OC)c1OC,-,-,-,33
COCCNCCOc1ccccc1OC,-,-,-,-
COc1cc(C(=O)/C=C/Nc2ccc(Cl)cc2)cc(OC)c1OC,-,-,-,38
CCOC(=O)N1CCN(S(=O)(=O)c2ccc(C(=O)Nc3sc4c(c3C(=O)OC)CC(C)(C)NC4(C)C)cc2)CC1,-,-,-,-
CCOC(=O)c1cnc(N2CCOCC2)[nH]c1=O,-,-,-,-
CCOc1cc(/C=N/NC(C)=O)ccc1OCc1ccccc1C#N,-,-,-,-
Cc1ccc([N+](=O)[O-])cc1S(=O)(=O)n1c(C)nc2ccccc21,-,-,-,-
O=C(O)COc1ccc(/C=C/c2nc3ccccc3s2)cc1,-,-,-,72
CCOC(=O)C1=C(C)N=c2s/c(=C\c3ccccc3OC(C)=O)c(=O)n2C1c1ccc(OCC)c(OCC)c1 (centres undefined),-,-,-,-
SMILES,GPR151 ag,FBW7 act,MITF inh,TEAD-YAP block
O=C(O)CN(CCN(CC(=O)O)CC(=O)O)CC(=O)O,-,-,-,-
CC(C)n1c(-c2c(-c3ccc4ccccc4n3)cnc3ccccc23)nc2ccccc21,-,-,-,-
COc1ccc2[nH]c(CN3CCC4(CC3)NC(=O)c3ccccc3O4)c(C)c2c1,-,-,-,67.7
Oc1ccc(CCNc2nc(Nc3ccc(N4CCOCC4)cc3)nc3c2ncn3-c2ccsc2)cc1,-,-,-,42.4
COc1cc(/C=C/C(=O)c2ccc(F)cc2)cc(OC)c1OC,-,-,-,-
O=[N+]([O-])c1cc(S(=O)(=O)N/N=C/c2ccc(O)c(O)c2O)ccc1Cl,-,-,55,-
CC(=O)C1=C(C)N(Cc2ccccc2)C(=O)N[C@@H]1c1cccc(C(F)(F)F)c1,-,-,-,.
O=C1CCCN1CCCNc1nc(Nc2ccc3ncccc3c2)nc2c1ncn2-c1ccccc1,-,-,-,72
Cc1ccccc1/C=C1\SC(=S)N(CCCC(=O)O)C1=O,-,-,-,45
Clc1ccc(Nc2nc3nonc3nc2Nc2ccc(Cl)cc2)cc1,-,-,-,92
CC(Oc1ccc(Br)cc1)C(=O)N/N=C/c1ccccc1 (centres undefined),-,-,-,-
CCNc1cc(N2CCCC2)c2noc3c2c1C(=O)c1ccccc1-3,-,-,-,-
c1cncc(Nc2nc(NC3CC3)c3ncn(-c4ccsc4)c3n2)c1,-,-,-,-
O=C(CN1CCN(C(=O)c2c(F)cccc2Cl)CC1)c1ccco1,-,-,-,-
Cc1ccc2nc(NC(=O)COc3ccc(Cl)cc3Cl)sc2c1,-,-,-,-
CN1CCOc2cc(S(=O)(=O)NCCc3ccc(Cl)cc3)ccc21,-,-,-,-
